Measurements reported in PubChem BioAssay AID651899 (Broad Institute, 2012).
Measured potencies and affinities stand elsewhere. Calls of active or inactive are those of the source. No rule for the calls is given here.

Assay: HEK293 cell viability loss – plate reader, cherry-pick, cytotoxicity control, dose response (AID 651899);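 also: cells exposed to compound for 48 hours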
Settings: series mostly up to 26 µM

| SMILES | outcome |
| --- | --- |
| CC1=CC2=NC(=O)/C(=C\c3cc(C)n(-c4ccccc4F)c3C)C(=N)N2O1 | inactive |
| Cc1ccc(-c2nnc(N3CCN(C(=O)CSc4ncn[nH]4)CC3)c3ccccc23)cc1 | inactive |
| Cn1nnc2cc(C(=O)N3CCC(c4ccccc4)C3)ccc21 (stereo unspecified) | inactive |
| C#CCSc1nnc(-c2sc(-c3ccccc3)nc2C)n1C | inactive |
| O=C(C[C@H]1C[C@@H]2c3cc(NC(=O)c4cccnc4)ccc3O[C@@H]2[C@@H](CO)O1)NCC(F)(F)F | inactive |
| COc1ccc(C(=O)Nc2cccnc2)cc1OC | inactive |
| C/C=C(/C)C(=O)OC(C)(C)[C@@H]1Cc2c(ccc3ccc(=O)oc23)O1 | inactive |
| O=C(CSc1nc2cc(C(=O)O)ccc2c(=O)n1-c1ccc(F)cc1)Nc1ccc(F)c(F)c1F | inactive |
| Cc1ccc(-n2ncc3c2CC(C)(C)CC3NC(=O)CCc2cccnc2)cc1 (stereo unspecified) | inactive |
| Cn1c(=O)c2c(nc(OCc3cccnc3)n2Cc2ccccc2)n(C)c1=O | inactive |
| O=C(COc1ccc2ccc(=O)oc2c1)N1CCN(c2ccc(F)cc2)CC1 | inactive |
| COc1ccc(C(=O)C2CCCN(C(=O)c3ccc(C(C)=O)s3)C2)c(C)c1 (stereo unspecified) | inactive |
| CN(Cc1ccccc1)C(=O)CCS(=O)(=O)c1ccc2c(c1)NC(=O)CS2 | inactive |
| COC(=O)C[C@H]1CC[C@@H]2[C@H](COC[C@@H](O)CN2C(=O)Nc2cccc(F)c2)O1 | inactive |
| O=C(CSc1nnc(-c2ccncc2)n1-c1ccc(Cl)cc1)NCc1cccs1 | inactive |
| CCCc1c(OCCCOc2ccc(OCC(=O)O)cc2)ccc(C(C)=O)c1O | inactive |
| COc1ccc(-c2ccc3c(c2)[C@H]2[C@H](CCN2C(=O)Cc2cccnc2)[C@H](CO)N3C)cc1 | inactive |
| CCNC(=O)[C@H]1[C@H](CO)[C@H]2Cn3c(ccc(-c4cccc(F)c4)c3=O)[C@H]2N1C(=O)Cc1cccnc1 | inactive |

| SMILES | outcome |
| --- | --- |
| CCCc1cc(=O)oc2c3c(cc(OCC(=O)NCCCn4ccnc4)c12)OC(C)(C)CC3 | inactive |
| N#C[C@H]1[C@@H](c2ccccc2)[C@@H](CO)N1C(=O)Nc1cccc(F)c1 | inactive |
| CN1c2ccc(-c3cccc(F)c3)cc2[C@@H]2[C@@H](CCN2C(=O)c2ccncc2)[C@H]1CO | inactive |
| O=C(C1CCOCC1)N1CC[C@@H]2[C@H](CO)Nc3ccc(Br)cc3[C@@H]21 | inactive |
| O=C(c1ccncc1)N1CC[C@@H]2[C@@H](CO)Nc3ccc(Br)cc3[C@@H]21 | inactive |
| O=C(Nc1ncc2c(n1)CC(c1ccccc1)CC2=O)c1ccco1 (stereo unspecified) | inactive |
| O=C(Nc1ccc(F)c(F)c1)c1ccc(-n2cncn2)c([N+](=O)[O-])c1 | inactive |
| CCCCN1C(=O)c2ccc(C(=O)Nc3cccnc3)cc2C1=O | inactive |
| COc1ccc(-c2cc(NC=O)c3ncc(-c4cccc(C(=O)N(C)C)c4)n3c2)cn1 | inactive |
| COc1ccc(Cc2c(-c3ccc(OC)c(OC)c3)nc3ccc(C)cn23)c(C)c1 | inactive |
| COc1ccc(NC2c3ccccc3C(=O)N2c2cccnc2)cc1Cl (stereo unspecified) | inactive |
| O=C(Nc1ccc(Cl)c(-c2nc3ccccc3[nH]2)c1)c1cccnc1 | inactive |
| O=C(C[C@@H]1C[C@@H]2c3cc(NC(=O)c4cccnc4)ccc3O[C@@H]2[C@@H](CO)O1)NCCc1ccccc1 | inactive |
| CCOc1ccc(CCNC(=O)c2cnc(C)cn2)cc1OCC | inactive |
| CNC(=O)C[C@H]1CC[C@@H]2[C@H](COC[C@@H](O)CN2C(=O)Nc2ccc3c(c2)OCO3)O1 | inactive |
| CC(=O)c1ccc(N2CCN(C(=O)Cc3ccccc3)CC2)c(F)c1 | inactive |
| CCn1c(=O)c(=O)n(CC)c2cc(S(=O)(=O)Nc3cc(C)ccc3C)ccc21 | inactive |
| Cc1ccc(S(=O)(=O)N(C)C)cc1NC(=O)CSc1nncs1 | inactive |
